# Experimental data published in PubChem BioAssay.
# Values joined by “and” are separate entries in the source; they are usually repeats but may differ in a detail not shown here. Equal entries are not always repeated. A structure can be active in one record and inactive in another. Active and inactive are the calls of the source.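 How the source made its calls, unless noted: active means thallium flux through the channel raised or lowered by more than 3 SD from vehicle-only wells, actives on both sides; inactive means the rest.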
# Legend:
# [1] = stimulators of nuclear beta-catenin in C2C12, primary screen, imaging, WNT3A-conditioned medium, mouse C2C12, NPC library (AID 1117326; in the data active means nuclear beta-catenin stimulation mostly above about 4.2%, no sharp cut-off; inactive means mostly below about 10%); conditions: stronger effect = higher value
# [2] = stimulators of insulin release from INS-1E, primary screen, cell-based, 5 mM glucose, NPC library (AID 1117329;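 active means compound raises insulin release from rat beta cells at 5 mM glucose, no numeric limit stated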); conditions: rat INS-1E insulin secretion, at 10 µM, stronger effect = higher value
# [3] = growth inhibition of GSK3B-pretreated HCT116 cells – cell-based, CellTiter-Glo, 0.2 to 20 µM (AID 1117336;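 active means compounds lowering colon cancer cell viability after pretreatment blocking the GSK3B kinase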); conditions: HCT116 viability after GSK3B inhibitor, at 20 µM, stronger effect = higher value
# [4] = inhibition of endothelial tube formation, primary screen, imaging, VEGF stimulated, CD31 staining, tube area, NPC library (AID 1117340;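 active means compound that reduces growth-factor-driven endothelial tube area in a mixed cell culture, no cutoff stated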); conditions: VEGF-stimulated ADSC/ECFC co-culture, at 10 µM, stronger effect = higher value
# [5] = glucagon-like peptide 1 release enhancers, primary assay, NCI-H716 cell line, NPC library (AID 1117341;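 active means compound raises GLP1 secretion from the human gut endocrine cells, with no numeric limit stated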); conditions: NCI-H716 cells, at 10 µM, stronger effect = higher value
# [6] = HCT116 colon cancer cell growth inhibition, primary screen, CellTiter-Glo luminescence, NPC library (AID 1117342;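 active means compounds that lower survival of HCT116 colon cancer cells in the luminescence readout, no numeric limit stated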); conditions: at 20 µM (top of the series)
# [7] = CellTiter-Glo luminescent readout of SW480 viability loss, NPC library primary (AID 1117343;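 active means compounds that lower viability of the colon cancer cells in the luminescence readout, with no numeric limit stated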); conditions: CellTiter-Glo luminescence; at 20 µM (top of the series)
# [8] = decreased DLD-1 cellular survival, CellTiter-Glo luminescent readout, NPC compound collection, primary HTS (AID 1117346;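 active means compounds that lower survival of DLD-1 colon cancer cells in the luminescence readout, no cutoff given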); conditions: DLD-1 viability, CellTiter-Glo luminescence; at 20 µM (top of the series)
# [9] = target: 6-phosphogluconate dehydrogenase, decarboxylating (Homo sapiens) (UniProt P52209); assay: 6PGD enzyme inhibitors, primary screen, biochemical, human, recombinant enzyme, NADPH absorbance (AID 1159550;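 active means at least 20% inhibition of 6-phosphogluconate dehydrogenase activity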); conditions: recombinant 6PGD, NADPH absorbance 341 nm; at 10 µM; stronger effect = higher value
# [10] = modulation of C. elegans fzo-1 (AID 1259413; call rule not given here;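 further: fzo-1 mutant C. elegans worms in liquid wells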); conditions: C. elegans fzo-1 modulator screen, mean read-out; stronger effect = higher value
# [11] = differential killing of epithelial or mesenchymal cells, primary screen, imaging, PC-3E GFP, TEM4-18 mCherry, co-culture (AID 1345086;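 active means compounds killing one labelled cell type while sparing the other, by normalised counts and ratio limits, not self-fluorescent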;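 on all read-outs here: cells exposed to compound for 72 h before imaging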;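 on red/green cell ratio (normalised): normalised mesenchymal count divided by normalised epithelial count so high means epithelial killing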); conditions: imaging cell counts, at 1 µM; for red/green cell ratio (normalised): actives lie on both sides, counts scaled to control wells, 1 = unselective
# [12] = sensitizers of A549 cells to miR-34 induction, primary screen, imaging, A549 dox-inducible miR-34, nuclei and caspase counts (AID 1347080;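 active means compounds whose cell count with miR-34 switched on is under 0.7 times the count with it off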); conditions: A549 miR-34 inducible, Hoechst nuclei count, 48 h
# [13] = survival rescue of mitochondrial mutant cells in low glucose, primary screen, MELAS cybrids, Rieske KO mouse fibroblasts, CellTiter-Glo (AID 1508586;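 active means mean z-score across replicates of 1.96 or higher in either the MELAS or the Rieske mutant cell line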;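 further: z relative to plate mean and SD of compound and empty wells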)
# [14] = target: NAD(+) hydrolase SARM1 (Homo sapiens) (UniProt Q6SZW1); assay: SARM1 TIR NADase inhibitors, cell lysate, NAD-Glo luminescence (AID 1508614;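 active means compound whose remaining NAD level is above about 45 nM, limit read from the data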); conditions: SAM-TIR HEK293T lysate NADase, at 1 µM, stronger effect = higher value
# [15] = target: Mitogen-activated protein kinase 7 (Homo sapiens) (UniProt Q13164); assay: ERK5 transactivation activators in reporter cells, primary screen, cell-based, HTS (AID 1508626;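 active means luciferase signal above three times the same-plate solvent-only control wells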;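 further: luciferase driven by Gal4-ERK5 fusion binding five Gal4 sites before minimal TATA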); conditions: HeLa Gal4-ERK5 transactivation, 18 h, at 5 µM, stronger effect = higher value
# F380Y = assay: modulators of BK channel variants, profiling panel, selectivity assay, cell-based, U2OS BacMam, thallium flux, beta subunits (AID 1259406); conditions: at 30 µM;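 further: initial slope of Thallos dye fluorescence rise after thallium is added; log ratio against the mean of 0.3% DMSO vehicle wells on the same plate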
# F380Y/beta1 = assay: as above; conditions: at 30 µM
# F380Y/beta2Delta = assay: as above; conditions: at 30 µM
# [16] = measured here: epithelial PC-3E GFP cell survival
# [17] = measured here: mesenchymal TEM4-18 mCherry cell survival
# [18] = stronger effect = lower value, cell number ratio, induced over uninduced
# [19] = measured here: relative caspase fold change +Dox/-Dox
# [20] = measured here: total cells with miR-34 induction, stronger effect = lower value
# [21] = measured here: total cells without miR-34 induction
# [22] = MELAS cybrid survival, CellTiter-Glo 48 h, stronger effect = higher value
# [23] = Rieske KO mouse fibroblast survival, CellTiter-Glo 72 h
# Sequence of Mitogen-activated protein kinase 7 (Homo sapiens) (Q13164 whole entry, looked up, the tested form may be a part): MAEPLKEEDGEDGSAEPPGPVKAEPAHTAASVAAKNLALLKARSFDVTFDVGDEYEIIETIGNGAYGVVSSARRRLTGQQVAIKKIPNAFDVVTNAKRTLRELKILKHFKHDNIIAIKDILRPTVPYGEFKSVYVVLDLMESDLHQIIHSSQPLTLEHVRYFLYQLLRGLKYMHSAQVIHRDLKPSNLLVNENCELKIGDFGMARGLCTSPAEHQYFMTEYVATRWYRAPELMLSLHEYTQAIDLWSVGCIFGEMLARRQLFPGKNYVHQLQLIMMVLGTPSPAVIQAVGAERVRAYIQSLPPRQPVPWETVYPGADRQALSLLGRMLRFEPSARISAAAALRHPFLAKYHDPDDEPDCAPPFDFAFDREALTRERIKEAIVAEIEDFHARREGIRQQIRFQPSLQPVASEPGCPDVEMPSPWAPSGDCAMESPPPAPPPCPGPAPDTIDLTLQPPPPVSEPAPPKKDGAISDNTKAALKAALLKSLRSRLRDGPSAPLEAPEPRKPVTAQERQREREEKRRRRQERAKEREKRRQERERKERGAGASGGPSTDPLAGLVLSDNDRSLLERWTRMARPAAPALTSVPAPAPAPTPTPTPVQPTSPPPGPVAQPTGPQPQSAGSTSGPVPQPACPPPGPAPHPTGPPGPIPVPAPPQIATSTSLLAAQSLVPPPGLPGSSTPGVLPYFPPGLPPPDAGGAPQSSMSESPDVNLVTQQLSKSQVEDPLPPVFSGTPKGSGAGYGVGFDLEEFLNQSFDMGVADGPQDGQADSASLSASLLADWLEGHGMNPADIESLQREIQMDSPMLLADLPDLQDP
# Sequence of NAD(+) hydrolase SARM1 (Homo sapiens) (Q6SZW1 whole entry, looked up, the tested form may be a part): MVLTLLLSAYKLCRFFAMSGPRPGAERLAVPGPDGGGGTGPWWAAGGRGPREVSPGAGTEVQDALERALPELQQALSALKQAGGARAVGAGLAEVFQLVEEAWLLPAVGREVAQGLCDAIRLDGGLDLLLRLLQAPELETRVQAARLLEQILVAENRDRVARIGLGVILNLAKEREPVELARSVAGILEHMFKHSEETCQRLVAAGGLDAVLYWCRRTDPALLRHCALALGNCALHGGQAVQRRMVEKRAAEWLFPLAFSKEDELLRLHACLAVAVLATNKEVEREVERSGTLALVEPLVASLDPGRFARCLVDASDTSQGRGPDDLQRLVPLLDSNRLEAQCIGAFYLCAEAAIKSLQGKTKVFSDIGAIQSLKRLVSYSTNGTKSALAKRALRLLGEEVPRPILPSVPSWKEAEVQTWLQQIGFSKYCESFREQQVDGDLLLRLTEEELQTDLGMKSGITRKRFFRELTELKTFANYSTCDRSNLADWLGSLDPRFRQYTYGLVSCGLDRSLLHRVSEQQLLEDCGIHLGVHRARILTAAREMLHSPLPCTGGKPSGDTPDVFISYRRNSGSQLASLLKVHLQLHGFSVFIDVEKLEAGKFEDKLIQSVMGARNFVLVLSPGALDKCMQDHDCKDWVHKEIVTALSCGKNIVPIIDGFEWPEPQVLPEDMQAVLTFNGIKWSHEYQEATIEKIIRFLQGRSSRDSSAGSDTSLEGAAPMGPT
# Sequence of 6-phosphogluconate dehydrogenase, decarboxylating (Homo sapiens) (P52209 whole entry, looked up): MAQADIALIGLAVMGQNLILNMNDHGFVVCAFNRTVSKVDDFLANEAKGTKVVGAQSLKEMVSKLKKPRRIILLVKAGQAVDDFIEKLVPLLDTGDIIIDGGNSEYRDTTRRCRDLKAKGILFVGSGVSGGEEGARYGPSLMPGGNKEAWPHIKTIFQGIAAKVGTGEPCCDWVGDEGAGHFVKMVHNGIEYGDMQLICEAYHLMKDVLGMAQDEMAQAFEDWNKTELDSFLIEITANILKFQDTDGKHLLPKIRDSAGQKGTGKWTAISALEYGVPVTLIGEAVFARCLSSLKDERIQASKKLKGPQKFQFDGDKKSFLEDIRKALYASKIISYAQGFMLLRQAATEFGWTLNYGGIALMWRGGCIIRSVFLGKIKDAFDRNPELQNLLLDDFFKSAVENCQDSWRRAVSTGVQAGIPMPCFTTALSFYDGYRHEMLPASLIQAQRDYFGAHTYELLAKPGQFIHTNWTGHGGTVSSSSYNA
structure (smiles),measurement,setting,value
COc1ccc(OC)c(C(O)CNC(=O)CN)c1 (centres undefined),nuclear beta-catenin stimulation,[1]; at 10 µM,3.8% (inactive)
same,nuclear beta-catenin stimulation,"[1]; stimulation, at 2 µM",4.9%
same,insulin secretion stimulation,[2],2.7% (inactive)
same,viability decrease,[3],17.9% (inactive)
same,tube area decrease,[4],-15.2% (inactive)
same,GLP1 secretion stimulation,[5],0.7% (inactive)
same,inhibition of viability,[6],-0.9% (inactive)
same,viability decrease (inhibition),[7],-26.4% (inactive)
same,viability decrease (inhibition),[8],0.7% (inactive)
same,inhibition,[9],-19.4% (inactive)
same,mean signal,[10],239 (inactive)
same,red/green cell ratio (normalised),[11],1.18 (inactive)
same,normalised cell number,[11]; [16],1.01
same,normalised cell number,[11]; [17],1.2
same,fold change,[12]; [18],0.924 (inactive) and 0.912 (inactive) and 0.855 (inactive)
same,fold change,[12]; [19],2.18 and 0.75 and 3.91
same,cell count,[12]; [20],9350 and 8590 and 11100
same,cell count,[12]; [21],10100 and 9420 and 12900
same,z-score,[13]; [22],0.0363 (inactive)
same,z-score,[13]; [23],-0.177
same,remaining NAD,[14],10 nM (inactive)
same,luciferase signal,[15],124 AU (inactive)
same,log fold change Tl+ flux,F380Y,-0.028 (inactive)
same,log fold change Tl+ flux,F380Y/beta1,0.0228 (inactive)
same,log fold change Tl+ flux,F380Y/beta2Delta,-0.0267 (inactive)
CC(C)(C)NCC(O)COc1cccc2c1C[C@H](O)[C@H](O)C2 (some centres undefined),nuclear beta-catenin stimulation,[1]; at 10 µM,1.8% (inactive)
same,nuclear beta-catenin stimulation,"[1]; stimulation, at 2 µM",-0.2%
same,insulin secretion stimulation,[2],-1.2% (inactive)
same,viability decrease,[3],-26.3% (inactive)
same,tube area decrease,[4],13.1% (inactive)
same,GLP1 secretion stimulation,[5],-1.3% (inactive)
same,inhibition of viability,[6],4.4% (inactive)
same,viability decrease (inhibition),[7],2.8% (inactive)
same,viability decrease (inhibition),[8],-5.7% (inactive)
same,inhibition,[9],6.69% (inactive)
same,mean signal,[10],269 (inactive)
same,red/green cell ratio (normalised),[11],1.06 (inactive)
same,normalised cell number,[11]; [16],1.04
same,normalised cell number,[11]; [17],1.1
same,fold change,[12]; [18],0.964 (inactive) and 0.863 (inactive)
same,fold change,[12]; [19],2.62 and 3.63
same,cell count,[12]; [20],10500 and 11100
same,cell count,[12]; [21],10900 and 12900
same,z-score,[13]; [22],0.625 (inactive)
same,z-score,[13]; [23],-0.345
same,remaining NAD,[14],10 nM (inactive)
same,luciferase signal,[15],100 AU (inactive)
same,log fold change Tl+ flux,F380Y,0.0119 (inactive)
same,log fold change Tl+ flux,F380Y/beta1,0.00674 (inactive)
same,log fold change Tl+ flux,F380Y/beta2Delta,0.0306 (inactive)
Clc1ccc2c(c1)C(N1CCNCC1)=Nc1ccccc1O2,nuclear beta-catenin stimulation,[1]; at 10 µM,0.3% (inactive)
same,nuclear beta-catenin stimulation,"[1]; stimulation, at 2 µM",-0.6%
same,insulin secretion stimulation,[2],16.5% (inactive)
same,viability decrease,[3],46.2% (inactive)
same,tube area decrease,[4],-3.9% (inactive)
same,GLP1 secretion stimulation,[5],15.3% (inactive)
same,inhibition of viability,[6],57.3% (active)
same,viability decrease (inhibition),[7],90% (active)
same,viability decrease (inhibition),[8],19.2% (inactive)
same,inhibition,[9],-21.3% (inactive)
same,mean signal,[10],211 (inactive)
same,red/green cell ratio (normalised),[11],1.17 (inactive)
same,normalised cell number,[11]; [16],0.23
same,normalised cell number,[11]; [17],0.27
same,z-score,[13]; [22],-0.224 (inactive) and 0.465 (inactive)
same,z-score,[13]; [23],0.449 and -0.479
same,remaining NAD,[14],10 nM (inactive)
same,luciferase signal,[15],32 AU (inactive)
same,log fold change Tl+ flux,F380Y,0.111 (active)
same,log fold change Tl+ flux,F380Y/beta1,0.0215 (inactive)
same,log fold change Tl+ flux,F380Y/beta2Delta,0.148 (active)
Nc1ncn([C@@H]2O[C@H](CO)[C@@H](O)[C@H]2O)c(=O)n1,nuclear beta-catenin stimulation,[1]; at 10 µM,21.7% (inactive)
same,nuclear beta-catenin stimulation,"[1]; stimulation, at 2 µM",1.8%
same,insulin secretion stimulation,[2],0.5% (inactive)
same,viability decrease,[3],83.3% (active)
same,tube area decrease,[4],66.1% (active)
same,GLP1 secretion stimulation,[5],-0.3% (inactive)
same,inhibition of viability,[6],94.3% (active)
same,viability decrease (inhibition),[7],113% (active)
same,viability decrease (inhibition),[8],91% (active)
same,inhibition,[9],4.17% (inactive)
same,mean signal,[10],231 (inactive)
same,red/green cell ratio (normalised),[11],0.99 (inactive)
same,normalised cell number,[11]; [16],0.83
same,normalised cell number,[11]; [17],0.82
same,fold change,[12]; [18],0.885 (inactive) and 0.737 (inactive) and 0.556 (active)
same,fold change,[12]; [19],3.44 and 3.26 and 2.98
same,cell count,[12]; [20],1630 and 1960 and 3690
same,cell count,[12]; [21],1840 and 2660 and 6640
same,remaining NAD,[14],10 nM (inactive)
same,luciferase signal,[15],60 AU (inactive)
same,log fold change Tl+ flux,F380Y,-0.0337 (inactive)
same,log fold change Tl+ flux,F380Y/beta1,-0.0139 (inactive)
same,log fold change Tl+ flux,F380Y/beta2Delta,0.0239 (inactive)
Cc1onc(-c2c(Cl)cccc2Cl)c1C(=O)N[C@@H]1C(=O)N2[C@@H]1SC(C)(C)[C@@H]2C(=O)O,nuclear beta-catenin stimulation,[1]; at 10 µM,1.5% (inactive)
same,nuclear beta-catenin stimulation,"[1]; stimulation, at 2 µM",1.3%
same,insulin secretion stimulation,[2],1.5% (inactive)
same,viability decrease,[3],-15.4% (inactive)
same,tube area decrease,[4],1.6% (inactive)
same,GLP1 secretion stimulation,[5],0% (inactive)
same,inhibition of viability,[6],-4.23% (inactive)
same,viability decrease (inhibition),[7],18.3% (inactive)
same,viability decrease (inhibition),[8],-11.8% (inactive)
same,inhibition,[9],-8.13% (inactive)
same,mean signal,[10],230 (inactive)
same,red/green cell ratio (normalised),[11],1.32 (inactive)
same,normalised cell number,[11]; [16],1.26
same,normalised cell number,[11]; [17],1.67
same,fold change,[12]; [18],0.978 (inactive) and 0.899 (inactive) and 0.89 (inactive)
same,fold change,[12]; [19],0.333 and 1.39 and 0.886
same,cell count,[12]; [20],10400 and 7750 and 11800
same,cell count,[12]; [21],10700 and 8620 and 13200
same,z-score,[13]; [22],0.18 (inactive)
same,z-score,[13]; [23],0.0231
same,remaining NAD,[14],10 nM (inactive)
same,luciferase signal,[15],36 AU (inactive)
same,log fold change Tl+ flux,F380Y,0.01 (inactive)
same,log fold change Tl+ flux,F380Y/beta1,-0.0941 (inactive)
same,log fold change Tl+ flux,F380Y/beta2Delta,-0.00879 (inactive)
